The full list was thinned out, with hits kept by preference.
NTMT1 inh: NTMT1 methyltransferase inhibition; AID 1645870; Potency, µM (highest dose often 114 µM), inactives show at the highest dose activity change, negative = inhibition, usual class: inhibitors; Q9BV86; hit rate 2.5% among 59,000; NTMT1 MTase-Glo SAH luminescence, purified enzyme;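 note: potency is the fitted concentration of half-maximal effect; plate controls were DMSO vehicle for no effect and no enzyme for full effect; nearly all actives have a fitted effect of over 65% in size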
DYRK1A inh-1: inhibitors of human DYRK1A kinase. hit rate 80% among 100. Potency, µM (top dose mostly 76.9 µM), for inactives: at the highest dose activity change, negative = inhibition, usual class: inhibitors. recombinant DYRK1A, Kinase-Glo ATP depletion luminescence. shares compounds with NTMT1 inh
CLK4 inh-1: confirmation of human CLK4 kinase inhibitors, SAR round 2. shares compounds with NTMT1 inh. recombinant Clk4, Kinase-Glo ATP luminescence, 4.5 h. Potency, µM (highest dose often 76.9 µM), for the others: at the top dose activity, negative = inhibition, actives largely listed as inhibitors. hit rate 90% among 90
CLK4 inh-2: inhibitors of human CLK4 kinase, SAR round 2 | shares compounds with NTMT1 inh | Reaction Biology kinase assay, 10 uM ATP | Potency, µM, hits mostly inhibitors | hit rate 100% among 65 | AID 504421; calls by dose curve
DYRK1A inh-2: DYRK1A kinase inhibition; AID 504424; hit rate 90% among 65; shares compounds with NTMT1 inh; Potency, µM, actives largely listed as inhibitors; Reaction Biology kinase assay, 10 uM ATP;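 active = compounds that showed inhibition of Dyrk1a and received a fitted potency; inactive = compounds that showed no inhibition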
CLK2 RBC: blocks human CLK2 kinase in radiometric assay; shares compounds with NTMT1 inh; hit rate 90% among 65; Potency, µM, most hits filed as inhibitors; AID 504427; Reaction Biology kinase assay, 10 uM ATP;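 active = compound that inhibits Clk2 kinase in the dose series, with an IC50 potency reported; inactive = no inhibition seen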
CLK3 RBC: inhibitors of human CLK3 kinase; shares compounds with NTMT1 inh; recombinant CLK3 kinase assay, 10 uM ATP; Potency, µM, hits mostly inhibitors; hit rate 40% among 65;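 active = compounds that inhibited Clk3 enough in the ten-dose series to give a half-maximal potency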
DYRK1B inh: blocks human DYRK1B kinase activity; shares compounds with NTMT1 inh; Recombinant Dyrk1b kinase assay, 10 uM ATP; Potency, µM, most hits filed as inhibitors; hit rate 80% among 65;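 active = compounds whose dose response shows an inhibitor phenotype against the kinase Dyrk1b; inactive = compounds showing no inhibitor phenotype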
CLK1 inh: CLK1 kinase inhibition | shares compounds with NTMT1 inh | recombinant Clk1 kinase assay, 10 uM ATP | Potency, µM, actives largely listed as inhibitors | hit rate 90% among 65 | AID 504430;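 active = compounds that block the splicing kinase Clk1 enough to give a fitted half-inhibition concentration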
Sfp qHTS opt: inhibits purified B. subtilis Sfp PPTase | purified Sfp PPTase enzyme activity, qHTS | hit rate 78% among 230 | Potency, µM (top dose mostly 114 µM), inactives show at the highest dose activity change, negative = inhibition, actives largely listed as inhibitors | shares compounds with NTMT1 inh | AID 540350
HM489 growth: B. subtilis HM489 growth inhibition; shares compounds with NTMT1 inh; B. subtilis HM489 (acpS-) growth, BacTiter-Glo, 5 h; Potency, µM (doses to about 114 µM), for the others: at the top dose activity change, negative = inhibition, hits mostly inhibitors; hit rate 50% among 220
Sfp gel opt: Sfp PPTase inhibition, gel-based detection. shares compounds with NTMT1 inh. purified Sfp PPTase, gel-based product detection. Potency, µM (titrated, usually from 250 µM), for inactives: top-dose activity change, negative = inhibition, usual class: inhibitors. hit rate 54% among 220. AID 540355
Sfp inh gel: Sfp phosphopantetheinyl transferase inhibition, gel detection | shares compounds with NTMT1 inh | purified Sfp PPTase, gel-based product detection | Potency, µM (top dose mostly 250 µM), without a hit: at the highest dose activity change, negative = inhibition, usual class: inhibitors | hit rate 90% among 45 | AID 602362
Sfp SAR2: Sfp phosphopantetheinyl transferase inhibition, SAR round 2; Potency, µM (top dose mostly 57.1 µM), for inactives: at the top dose activity change, negative = inhibition, most hits filed as inhibitors; hit rate 87% among 230; shares compounds with NTMT1 inh; purified Sfp enzyme, PPTase activity, qHTS
hGST ctr: hGST A1-1 enzyme inhibition, Sfp SAR counter-screen | shares compounds with NTMT1 inh | hGST A1-1 enzyme activity counter-screen, qHTS | Potency, µM (doses to about 114 µM), for inactives: at the highest dose activity change, negative = inhibition, actives largely listed as inhibitors | 55 tested, under 10 active | AID 602391
HSD17B4 counter: HSD17B4 (human) inhibition, HPGD counter-screen; shares compounds with NTMT1 inh; purified HSD17B4, estradiol/NAD+, NADH fluorescence; Potency, µM (series often up to 57.1 µM), without a hit: top-dose activity change, negative = inhibition, hits mostly inhibitors; hit rate 10% among 230; AID 743187
Target sequence (P51659 whole entry, looked up): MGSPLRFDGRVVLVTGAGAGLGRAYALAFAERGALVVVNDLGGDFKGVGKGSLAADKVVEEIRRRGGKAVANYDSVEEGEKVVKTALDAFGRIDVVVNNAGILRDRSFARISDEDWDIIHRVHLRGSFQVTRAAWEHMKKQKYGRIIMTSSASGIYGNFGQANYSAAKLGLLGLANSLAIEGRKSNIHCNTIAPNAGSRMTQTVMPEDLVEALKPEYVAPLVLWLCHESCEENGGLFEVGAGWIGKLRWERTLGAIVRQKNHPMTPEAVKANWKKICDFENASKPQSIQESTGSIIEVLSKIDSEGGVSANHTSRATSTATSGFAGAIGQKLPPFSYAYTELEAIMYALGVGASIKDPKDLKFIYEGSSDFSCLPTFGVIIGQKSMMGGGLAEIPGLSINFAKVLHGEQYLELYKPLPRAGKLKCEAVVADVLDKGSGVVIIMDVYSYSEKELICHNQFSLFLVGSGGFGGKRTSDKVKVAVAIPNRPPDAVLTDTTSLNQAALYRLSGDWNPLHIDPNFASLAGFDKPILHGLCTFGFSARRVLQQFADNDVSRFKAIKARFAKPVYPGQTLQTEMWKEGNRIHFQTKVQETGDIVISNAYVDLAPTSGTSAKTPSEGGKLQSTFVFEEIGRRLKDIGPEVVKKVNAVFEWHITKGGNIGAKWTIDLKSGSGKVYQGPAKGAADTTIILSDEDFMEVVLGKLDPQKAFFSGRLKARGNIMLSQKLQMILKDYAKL
ALDH1A1 inh: counter-screen for HPGD inhibitors: human ALDH1A1 inhibition; Potency, µM (titrated, usually from 57.1 µM), inactives show at the top dose activity change, negative = inhibition, most hits filed as inhibitors; shares compounds with NTMT1 inh; hit rate 93% among 230; recombinant ALDH1A1, NADH fluorescence, propionaldehyde/NAD+
NNMT inh: blocks human NNMT methyltransferase; shares compounds with NTMT1 inh; NNMT MTase-Glo luminescence, SAH detection; Potency, µM (titrated, usually from 57.1 µM), without a hit: top-dose activity, negative = inhibition, actives largely listed as inhibitors; hit rate 10% among 120; AID 1645878
An asterisk follows results filed as active; i = inactive; ? = inconclusive; · = no result given; ! = not active in a repeat; [ ] = another dose, or the depositor's remark. Unless noted, calls come from the whole dose curve; as a rule, active = well fitted curve in the direction sought with a large enough effect; inconclusive = small, poorly fitted or top-dose-only effect, or another doubt; inactive = no such curve, though single readings can be large; an effect the other way counts as inactive or inconclusive.

SMILES | NTMT1 inh | DYRK1A inh-1 | others
Cc1ccnc(NC(=S)N2CCN(c3ccc(Cl)c(Cl)c3)CC2)c1 | ? | · | Sfp qHTS opt=1.18µM*;HM489 growth=2.64µM*;Sfp gel opt=-63.4%;Sfp SAR2=0.73µM*;HSD17B4 counter=-10.3%;ALDH1A1 inh=2.41µM*
c1csc(CNc2ncnc3cc(-c4ccc5c(c4)OCO5)ccc23)c1 | -27.2% | ·
Cc1cnc(-c2ccccc2C(C)C)nc1NC(C)c1ccc(-c2cccnc2)cc1 (stereo not drawn) | 7.8% | ·
Cc1cc(C)nc(NC(=S)N2CCN(c3ccc(Cl)nn3)CC2)c1 | ? | · | Sfp qHTS opt=11.8µM*;HM489 growth=20.7%;Sfp gel opt=?;Sfp SAR2=3.63µM*;HSD17B4 counter=-18.5%;ALDH1A1 inh=19.2µM*
c1nc(OCc2cnc[nH]2)c2cc(-c3ccc4c(c3)OCO4)ccc2n1 | -10.1% | 8.23µM*
CC(C)(C)CNc1ncnc2ccc(-c3ccc4c(c3)OCO4)cc12 | · | 0.0091µM*
Cc1nc(CCNc2ncnc3ccc(-c4ccc5c(c4)OCO5)cc23)cs1 | -21.1% | · | CLK4 inh-1=0.0654µM*
CCc1nc(-c2cccc(C)c2)c(-c2ccnc(NC(=O)c3ccccc3)c2)s1 | 2.4%[57.5 µM] | ·
FC(F)(F)c1cccc(N2CCN(C(=S)Nc3nccc4ccccc34)CC2)c1 | ? | · | Sfp qHTS opt=1.87µM*;HM489 growth=2.64µM*;Sfp gel opt=7.94µM*;Sfp inh gel=1.35µM*;Sfp SAR2=1.45µM*;hGST ctr=-9.6%;HSD17B4 counter=27.1µM*;ALDH1A1 inh=17.1µM*
Cc1cc(O)c(-c2ccc([C@@H](C)CN(C)C)cc2)c2c1[nH]c(=O)c1sccc12 | 25.1µM* | · | NNMT inh=?
O=C(Nc1cc2cc[nH]c2cn1)c1ccccc1 | 21.5µM*! | · | NNMT inh=14.1µM*
c1nc(NCc2ccoc2)c2cc(-c3ccc4c(c3)OCO4)ccc2n1 | ? | 0.0923µM* | CLK4 inh-2=0.038*;DYRK1A inh-2=0.126µM*;CLK2 RBC=0.877µM*;CLK3 RBC=4.65µM*;DYRK1B inh=0.938µM*;CLK1 inh=0.111µM*
CC(/C=C/[C@@H]1C[C@]1(C)c1ccc2c(c1)C(C)(C)CCC2(C)C)=C\C(=O)O | -3.2% | ·
COc1cc2c(NC3CCN(C(C)C)CC3)nc(N3CCCN(c4ccccc4)CC3)nc2cc1OCCCN1CCCC1 | · | · | NNMT inh=-11.2%
CCN(CCc1cn(C)cn1)c1ncnc2ccc(-c3ccc4c(c3)OCO4)cc12 | ? | 2.32µM*
c1c[nH]c(CNc2ncnc3ccc(-c4ccc5c(c4)OCO5)cc23)n1 | -11.7% | 0.367µM* | CLK4 inh-2=0.034*;DYRK1A inh-2=0.155µM*;CLK2 RBC=3.59µM*;CLK3 RBC=15µM*;DYRK1B inh=1.12µM*;CLK1 inh=0.191µM*
FC(F)(F)c1cccc(N2CCN(C(=S)Nc3ccc4ccccc4n3)CC2)c1 | · | · | Sfp qHTS opt=5.91µM*;HM489 growth=?;Sfp gel opt=0.316µM*;Sfp SAR2=10.2µM*;HSD17B4 counter=-22.9%;ALDH1A1 inh=6.81µM*
CCCNc1ncnc2ccc(-c3ccc4c(c3)OCO4)cc12 | · | · | CLK4 inh-1=0.0412µM*
N#Cc1ccnc(N2C(=O)CC[C@H]2C(=O)N(c2cncc(F)c2)C(C(=O)NC2CC(F)(F)C2)c2ccccc2Cl)c1 (stereo partly drawn) | 6.2% | ·
c1nc(N2CCC(N3CCCC3)CC2)c2cc(-c3ccc4c(c3)OCO4)ccc2n1 | ? | 23.2µM* | CLK4 inh-2=9.96*;DYRK1A inh-2=i;CLK2 RBC=i;CLK3 RBC=i;DYRK1B inh=i;CLK1 inh=15µM*
C=C1C(=O)OC[C@H]2C(C(=O)O)=CC3CC(C)(C)C[C@@]132 (stereo partly drawn) | 0.8%[57.5 µM] | ·
CC(=O)N1CCN(C(=S)Nc2cc(C)ccn2)CC1 | ? | · | Sfp qHTS opt=33.2µM*;HM489 growth=?;Sfp gel opt=12.6µM*;Sfp SAR2=6.46µM*;HSD17B4 counter=-9.0%;ALDH1A1 inh=12.1µM*
Cc1cccc(CNc2ncnc3ccc(-c4ccc5c(c4)OCO5)cc23)c1 | 5.2%[57.5 µM] | ·
CC(C)C(C(=O)N(C)C(C)C(N)=O)N(C)C(=O)C1CCCN1C(=O)/C=C/C=C/C(O)C(C)O (stereo not drawn) | 9.4%[29.8 µM] | ·
